DAT uptake mod: changed human dopamine transporter uptake under cocaine IC80. 110,000 tested, 1.3% active. AID 449768. B-score at 10 µM. Q01959. LLC-PK1 hDAT cells, [14C]-dopamine uptake with cocaine IC80; actives deviate in either direction;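 active = Z score or B-score, a plate-position-corrected score, falls beyond the plate's 99.7% confidence bounds, in either direction; inactive = both scores lie inside the 99.7% bounds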
Target sequence (Q01959 whole entry, looked up): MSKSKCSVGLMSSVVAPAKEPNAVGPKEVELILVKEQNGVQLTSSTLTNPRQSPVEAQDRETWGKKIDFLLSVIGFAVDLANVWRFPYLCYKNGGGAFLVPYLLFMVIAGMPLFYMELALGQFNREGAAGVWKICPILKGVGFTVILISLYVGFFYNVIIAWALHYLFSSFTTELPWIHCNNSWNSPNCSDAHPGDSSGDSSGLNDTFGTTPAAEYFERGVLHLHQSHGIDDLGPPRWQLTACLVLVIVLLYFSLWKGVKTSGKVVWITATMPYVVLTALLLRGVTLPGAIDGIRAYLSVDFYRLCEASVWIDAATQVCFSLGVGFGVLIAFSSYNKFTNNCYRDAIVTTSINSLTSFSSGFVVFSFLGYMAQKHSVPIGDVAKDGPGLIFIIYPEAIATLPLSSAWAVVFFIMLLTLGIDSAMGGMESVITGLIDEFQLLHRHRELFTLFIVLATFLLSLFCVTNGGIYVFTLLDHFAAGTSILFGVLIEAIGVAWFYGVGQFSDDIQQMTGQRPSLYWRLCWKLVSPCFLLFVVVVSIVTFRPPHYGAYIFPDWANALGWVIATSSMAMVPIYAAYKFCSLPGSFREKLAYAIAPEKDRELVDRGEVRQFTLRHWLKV
PostGolgi ctrl: growth of the yeast control strain, post-Golgi counter-screen. 98,000 tested, 5% active. AID 738. efflux-deficient yeast background strain, growth absorbance A615, 16 h. inhibition, % at 10 µM
PostGolgi yeast: growth inhibition of a yeast mutant, post-Golgi transport screen; inhibition, % at 10 µM; 98,000 tested, 0.9% active; post-Golgi transport phenotypic cell assay;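 note: yeast cells grown in 1536-well plates; yeast grown about 18 h at 30C before absorbance read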
PLAP act: activators of human placental alkaline phosphatase; purified PLAP enzyme, luminescent substrate read-out; stronger effect = higher value; P05187; AID 696; activation fold at 20 µM; 96,000 tested, 1.2% active; in the data active = activation fold above about 2
Cav3 T inh: blocks human Cav3.2 T-type calcium channel; AID 449739; 100,000 tested, 4% active; B-score at 10 µM; Cav3.2-expressing cells, Fluo-4 calcium fluorescence FDSS; stronger effect = lower value; O95180;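 active = single-dose well whose peak fluorescence ratio is a statistical outlier from its plate by either plate-standardised score or position-corrected B-score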
Large screens that a line does not name were inactive. Hits are enriched below; roughly 9.6% of the tested compounds scored in any of these assays. Cut-off read from the data, not from the text of the source, unless noted: active = inhibition above about 30%; inactive = the rest.

CC(C)Nc1nc(NC(C)C)nc(C(N)=O)n1	none
N#CC(c1ccccn1)(c1ncc(C(F)(F)F)cc1Cl)N1CCOCC1 (stereo not given)	none
CCOC(=O)c1ccc(N/C(=N\S(=O)(=O)c2ccccc2C)c2ccccc2)cc1	none
O=C(Nc1ccon1)c1csc2ccccc12	none
Clc1cccc(-c2cc3nc4c(c(NCc5ccco5)n3n2)CCCC4)c1	PostGolgi ctrl 55
CCn1c(COc2ccccc2C)nnc1SCC(=O)CC(=O)Nc1ccccc1	Cav3 T inh -5
Clc1ccc(CSc2ncccn2)cc1	none
O=C(CSc1nc2ccccc2[nH]1)Nc1ccc(F)c(F)c1	Cav3 T inh -4.4
CC1Cc2ccccc2N1C(=O)CSCC(=O)O (stereo not given)	DAT uptake mod 0.64
CCOC(=O)C1=C(CSc2nc(-c3ccccc3)ccc2C#N)OC(N)=C(C#N)C1c1cccnc1 (stereo not given)	PostGolgi yeast 61 (no result: Cav3 T inh)
C=CCOC(=O)C1=C[C@@H](c2ccc3c(c2)OCO3)C[C@@H](OCc2ccc(CO)cc2)O1	none (no result: PostGolgi ctrl, PostGolgi yeast, PLAP act)
COc1cc(NC(=O)c2cccs2)c(C(=O)OCC(=O)NCc2ccccc2)cc1OC	none
Cc1ccc(C)c(NC(=S)NNC(=O)c2csc3c2CCC(C)C3)c1 (stereo not given)	Cav3 T inh -5.39
COc1ccc(S(=O)(=O)C(C#N)c2nc3ccccc3nc2N2CCCCC2)cc1 (stereo not given)	Cav3 T inh -4.8
O=C(COc1ccccc1)Nc1sc2c(c1C(=O)NCc1cccnc1)CCCC2	none
Cc1cccc(C(=O)O/N=C(\N)Cc2ccc([N+](=O)[O-])cc2)c1	Cav3 T inh -4.49
CC(C)c1nc2ccc(NC(=O)C34CC5CC(CC(C5)C3)C4)cc2[nH]1	PLAP act 2
CCN1CCN(c2cc(C(C)(C)C)nc3c(-c4ccccc4)c(C)nn23)CC1	PostGolgi ctrl 76.4
Cc1ccccc1-c1nc(CN2CCC(C(=O)NCc3cccnc3)CC2)c(C)o1	none
COc1ccc(OCCNc2cc(N3CCCCC3)ccc2[N+](=O)[O-])cc1	none (no result: DAT uptake mod, Cav3 T inh)
Cc1cccc(Nc2ccccc2C(=O)OCC(=O)N(C)C2CCS(=O)(=O)C2)c1C (stereo not given)	Cav3 T inh -3.38
O=C(c1cc2c(s1)CCCC2)N1CCN(Cc2ccc3c(c2)OCO3)CC1	PostGolgi yeast 36, Cav3 T inh -3.9
CCSc1nnc(-c2cnn(-c3ccccc3)c2-n2cccc2)n1C	none
CCn1nc(C)c(/C=N\NC(=O)c2ccc3c(c2)OCO3)c1C	none
O=C(Nc1ccc(Cl)cc1)c1ccncc1	none
CCc1cccc(NC(=O)Cn2ncn3c(cc4ccccc43)c2=O)c1	none
COc1ccc(N(CC(=O)NCc2ccco2)S(C)(=O)=O)cc1Cl	none
N#Cc1nc(-c2cccs2)oc1N1CCN(c2ccccc2)CC1	none
O=C(NCc1ccccc1)c1ccc(-c2ccccc2F)o1	Cav3 T inh -4.23
CCCCCn1c(SCc2ccncc2)nc2cc(C(=O)NCc3ccco3)ccc2c1=O	PostGolgi ctrl 43.4, Cav3 T inh -4.17
COc1ccc(-c2cc3nc(C)cc(NCCO)n3n2)cc1	none
O=C(OCCN1C(=O)c2ccccc2C1=O)c1cccs1	none
COc1ccc(/C(N)=N/OC(=O)c2cccc([N+](=O)[O-])c2)cc1	none
CCn1c(CNc2ccc(Cl)cc2)nnc1SCc1ccc(C)cc1	Cav3 T inh -3.78 (no result: PostGolgi ctrl, PostGolgi yeast, PLAP act)
CCNc1nc2c(c(=O)n(Cc3ccccc3)c(=O)n2C)n1Cc1ccccc1	DAT uptake mod 2.98, PostGolgi ctrl 30.4
O=C(NCCc1ccccc1)[C@@H]1CC=C[C@@H]2CCN(Cc3ccccc3)C(=O)[C@@H]21	none (no result: PostGolgi ctrl, PostGolgi yeast, PLAP act)
Cc1ccc(SCC(=O)Nc2cc(C)on2)cc1	none
Cc1cc(C)c2c(n1)nn1c(N3CCN(Cc4ccccc4)CC3)cc(C)nc21	PLAP act 2.1 (no result: DAT uptake mod, PostGolgi ctrl, PostGolgi yeast, Cav3 T inh)
COc1ccccc1N1CCN(C(=O)c2cc(-c3cccs3)on2)CC1	PostGolgi ctrl 50 (no result: PLAP act)
CCCC(C)NC(=O)c1cc(Cl)ccc1OC (stereo not given)	none
C=CCn1c(COc2cccc3ccc(C)nc23)nnc1SCC(=O)OC	PostGolgi yeast 30
O=C1CN(C(=O)COC(=O)c2ccccc2NCc2ccco2)c2ccccc2N1	Cav3 T inh -3.8
COc1cccc(-c2cc(C(=O)N3CCN(C(c4ccccc4)c4ccccc4)CC3)no2)c1	PostGolgi yeast 38
Clc1ccc2nc(SCc3nnc(-c4ccccc4)o3)[nH]c2c1	none (no result: DAT uptake mod, Cav3 T inh)
Cc1nc(-c2ccccc2)sc1C1(C)CC(c2c(Cl)cccc2Cl)=NO1 (stereo not given)	none (no result: PostGolgi ctrl, PostGolgi yeast, PLAP act)
Cc1cccc(-c2cc3nc(C)cc(NCCCN(C)C)n3n2)c1	none
CCC1CCCCN1CCCNC(=O)c1cn(CC(C)C)c(=O)c2cc(OC)c(OC)cc12 (stereo not given)	DAT uptake mod -7.21, PLAP act 2
CC(=O)Nc1ccc(S(=O)(=O)Nc2ncccn2)cc1	none
Nn1c(Cc2cccc3ccccc23)nnc1SCC(=O)NC1CCS(=O)(=O)C1 (stereo not given)	PLAP act 2
COc1ccc(C[C@H]2c3cc(O)c(OC)cc3CC[N+]2(C)[O-])cc1O (stereo not given in full)	none (no result: PostGolgi ctrl, PostGolgi yeast, PLAP act)
CC1CN(C2CCN(S(=O)(=O)Cc3ccccc3)CC2)CC(C)O1 (stereo not given)	none
O=C(Nc1cccc2ccccc12)c1nn(C23CC4CC(CC(C4)C2)C3)cc1[N+](=O)[O-]	PostGolgi ctrl 84.7, PostGolgi yeast 46.7
Cc1nn(Cc2ccccc2Cl)c(C)c1NC(=O)NC12CC3CC(CC(C3)C1)C2	PostGolgi ctrl 34.7, PLAP act 2, Cav3 T inh -7.56
Cc1ccccc1-c1nn2c(-c3ccccc3)nnc2s1	PostGolgi ctrl 41.3
CC1(C)CC2CC(C)(CN2C(=O)COc2cccc3ccccc23)C1 (stereo not given)	PostGolgi ctrl 46
O=C(CN(c1ccc(Cl)cc1)S(=O)(=O)c1ccccc1)N/N=C/c1ccco1	Cav3 T inh -6
CCOC(=O)C1=NN(c2ccccc2)C2(S1)SC(C(C)=O)=C(C)N2c1ccccc1 (stereo not given)	Cav3 T inh -4.78
CCOC(=O)Cn1c(S(=O)(=O)Cc2ccc(Cl)cc2)nc(-c2ccccc2)c1-c1ccccc1	Cav3 T inh -5.61
O=C(COc1cccc2ccccc12)N1c2ccccc2CCc2ccccc21	PostGolgi ctrl 32, Cav3 T inh -6.6
CCOC(=O)C1=C(N)n2c(s/c(=C\c3cccs3)c2=O)=C(C(=O)OCC)C1c1cccs1 (stereo not given)	none (no result: Cav3 T inh)
CCOC(=O)Cc1c(C)c2c(C)nn(-c3ccccc3)c2oc1=O	none
CC1(C)NC(=O)N(CCCCOc2ccc3ccccc3c2Cl)C1=O	PostGolgi ctrl 40.8
Cc1oc(-c2cccc(Cl)c2)nc1CN1CCC(C(=O)NCc2ccco2)CC1	Cav3 T inh -4.3
Cc1ccc(NC(=O)N/C=C/c2ccco2)c(C)c1	PLAP act 2.4 (no result: Cav3 T inh)
O=C(Nc1ccc(Cl)cc1)OCCn1nnnc1C(c1ccccc1Cl)N1CCOCC1 (stereo not given)	Cav3 T inh -6.88
CC(=O)Nc1ccc(S(=O)(=O)c2ccc(N)cc2)cc1	DAT uptake mod 1.99
COC(=O)C1=C[C@@H](C(=O)OC)[C@@H]2C3=C(C(=O)[C@@]2(C)NC(=O)c2ccccc2)[C@H](c2ccccc2)[C@@H]2C(=O)NC(=O)[C@@H]2[C@@H]3C1	none (no result: PostGolgi ctrl, PostGolgi yeast, PLAP act)
O=C(Nc1ccccc1N1CCN(C(=O)c2ccc(Cl)cc2)CC1)c1cc2ccccc2o1	Cav3 T inh -3.1

Source: PubChem (several laboratories)
